# Targets with a hit are over-represented here; the source holds about 6,500 in all. About 2% of all pairs of compound and target were hits. A number with no mark means an inactive call.
# Compound: COC(=O)C#Cc1ccccc1 [methyl 3-phenylpropiolate]
# Assay: log2 ratio of iodoacetamide-alkyne labeling of the cysteine site, DMSO over compound (competition); higher = stronger covalent engagement of the cysteine by the compound, active = 1 or more
# Conditions: 500 µM; treatment time 1 h; system: HEK293T cell lysate
# Procedure, shortened: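 After 1 h at ambient temperature with vehicle or electrophile (500 µM), HEK293T lysate (2 mg/mL) was labelled for 1 h with iodoacetamide alkyne and clicked to sCIP-TMT reagents. Pooled samples were trypsin-digested overnight at 37 °C, streptavidin-enriched, acid-eluted and analysed by Orbitrap Eclipse LC-MS/MS with FAIMS, then quantified in FragPipe over three replicates with duplicate channels. A cysteine's log2 competition ratio is its mean control-channel over mean compound-channel reporter intensity. Cysteines quantified in only one replicate were not included.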
# UniProt O94913, sequence (O94913 whole entry): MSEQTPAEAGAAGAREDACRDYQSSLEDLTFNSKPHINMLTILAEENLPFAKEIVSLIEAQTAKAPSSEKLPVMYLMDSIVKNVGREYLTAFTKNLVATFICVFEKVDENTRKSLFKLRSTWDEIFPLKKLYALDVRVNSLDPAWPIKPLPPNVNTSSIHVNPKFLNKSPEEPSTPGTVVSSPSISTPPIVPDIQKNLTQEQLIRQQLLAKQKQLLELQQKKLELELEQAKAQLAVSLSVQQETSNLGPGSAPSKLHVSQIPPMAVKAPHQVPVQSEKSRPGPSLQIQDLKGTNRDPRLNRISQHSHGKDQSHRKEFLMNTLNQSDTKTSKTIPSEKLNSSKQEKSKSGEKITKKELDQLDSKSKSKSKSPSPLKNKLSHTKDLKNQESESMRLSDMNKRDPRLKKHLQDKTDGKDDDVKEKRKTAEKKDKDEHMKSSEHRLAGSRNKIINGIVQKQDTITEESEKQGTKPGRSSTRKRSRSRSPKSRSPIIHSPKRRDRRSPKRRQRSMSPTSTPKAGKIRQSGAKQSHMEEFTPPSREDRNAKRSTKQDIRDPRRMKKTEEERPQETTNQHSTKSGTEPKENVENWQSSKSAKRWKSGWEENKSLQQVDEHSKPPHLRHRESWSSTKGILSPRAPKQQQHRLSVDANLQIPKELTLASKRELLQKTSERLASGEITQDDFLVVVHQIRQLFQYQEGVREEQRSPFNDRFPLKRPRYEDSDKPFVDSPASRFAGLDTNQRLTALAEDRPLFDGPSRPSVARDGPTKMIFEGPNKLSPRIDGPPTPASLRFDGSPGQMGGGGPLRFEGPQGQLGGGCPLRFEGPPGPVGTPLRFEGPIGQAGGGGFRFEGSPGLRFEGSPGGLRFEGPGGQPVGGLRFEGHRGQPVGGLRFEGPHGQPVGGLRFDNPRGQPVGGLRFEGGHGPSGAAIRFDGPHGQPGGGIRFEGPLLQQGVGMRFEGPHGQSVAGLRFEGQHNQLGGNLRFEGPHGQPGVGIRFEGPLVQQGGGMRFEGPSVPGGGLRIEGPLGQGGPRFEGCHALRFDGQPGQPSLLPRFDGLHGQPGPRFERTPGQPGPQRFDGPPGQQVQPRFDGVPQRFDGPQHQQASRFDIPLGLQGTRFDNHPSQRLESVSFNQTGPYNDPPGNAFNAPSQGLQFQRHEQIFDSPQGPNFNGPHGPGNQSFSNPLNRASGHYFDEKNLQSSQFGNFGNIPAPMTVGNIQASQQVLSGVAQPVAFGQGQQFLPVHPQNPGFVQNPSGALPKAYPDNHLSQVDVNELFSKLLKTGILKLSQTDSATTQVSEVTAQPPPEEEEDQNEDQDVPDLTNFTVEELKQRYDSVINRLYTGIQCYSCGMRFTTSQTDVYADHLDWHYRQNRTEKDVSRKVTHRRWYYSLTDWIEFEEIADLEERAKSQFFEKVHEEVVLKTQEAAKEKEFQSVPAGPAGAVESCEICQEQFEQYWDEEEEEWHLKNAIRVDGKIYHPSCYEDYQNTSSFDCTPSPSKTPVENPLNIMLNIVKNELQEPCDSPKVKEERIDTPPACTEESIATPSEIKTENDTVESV
# UniProt O14893, sequence (O14893 whole entry, looked up): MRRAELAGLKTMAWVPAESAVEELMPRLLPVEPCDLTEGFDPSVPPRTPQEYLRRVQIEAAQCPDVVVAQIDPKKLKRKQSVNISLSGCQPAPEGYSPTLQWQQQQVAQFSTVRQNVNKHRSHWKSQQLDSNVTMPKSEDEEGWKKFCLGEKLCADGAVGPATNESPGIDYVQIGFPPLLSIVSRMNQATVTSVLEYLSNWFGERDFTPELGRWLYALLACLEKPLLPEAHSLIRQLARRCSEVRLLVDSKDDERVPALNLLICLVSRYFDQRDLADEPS
# UniProt O43148, sequence (O43148 whole entry, looked up): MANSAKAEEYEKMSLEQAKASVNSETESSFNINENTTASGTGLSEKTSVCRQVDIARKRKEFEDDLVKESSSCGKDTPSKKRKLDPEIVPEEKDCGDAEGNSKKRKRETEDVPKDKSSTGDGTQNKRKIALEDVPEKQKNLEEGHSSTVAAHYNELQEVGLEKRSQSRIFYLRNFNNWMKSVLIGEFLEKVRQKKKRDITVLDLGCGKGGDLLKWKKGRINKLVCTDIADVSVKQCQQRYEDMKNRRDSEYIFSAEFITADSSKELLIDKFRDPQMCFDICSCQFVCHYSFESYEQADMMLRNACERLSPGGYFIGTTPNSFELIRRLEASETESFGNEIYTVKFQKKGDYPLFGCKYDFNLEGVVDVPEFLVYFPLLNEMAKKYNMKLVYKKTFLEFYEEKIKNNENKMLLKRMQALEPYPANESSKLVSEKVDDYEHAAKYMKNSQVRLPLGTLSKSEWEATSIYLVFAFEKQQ
# UniProt O43175, sequence (O43175 whole entry, looked up): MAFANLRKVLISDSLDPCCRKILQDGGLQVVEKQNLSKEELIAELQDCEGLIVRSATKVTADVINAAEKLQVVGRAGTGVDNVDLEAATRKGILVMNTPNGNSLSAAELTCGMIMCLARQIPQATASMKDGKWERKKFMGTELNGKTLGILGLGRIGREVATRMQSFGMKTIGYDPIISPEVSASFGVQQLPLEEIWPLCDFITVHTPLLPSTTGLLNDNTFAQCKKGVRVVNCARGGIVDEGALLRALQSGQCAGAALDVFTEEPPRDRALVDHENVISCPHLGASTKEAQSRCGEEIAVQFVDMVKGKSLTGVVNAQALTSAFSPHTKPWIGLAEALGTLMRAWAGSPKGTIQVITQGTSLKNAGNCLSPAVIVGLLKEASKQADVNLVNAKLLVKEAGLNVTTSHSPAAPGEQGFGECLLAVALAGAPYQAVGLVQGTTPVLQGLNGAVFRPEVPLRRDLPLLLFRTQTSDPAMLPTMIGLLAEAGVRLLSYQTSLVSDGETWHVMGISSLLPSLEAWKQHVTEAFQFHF
# UniProt O75665, sequence (O75665 whole entry): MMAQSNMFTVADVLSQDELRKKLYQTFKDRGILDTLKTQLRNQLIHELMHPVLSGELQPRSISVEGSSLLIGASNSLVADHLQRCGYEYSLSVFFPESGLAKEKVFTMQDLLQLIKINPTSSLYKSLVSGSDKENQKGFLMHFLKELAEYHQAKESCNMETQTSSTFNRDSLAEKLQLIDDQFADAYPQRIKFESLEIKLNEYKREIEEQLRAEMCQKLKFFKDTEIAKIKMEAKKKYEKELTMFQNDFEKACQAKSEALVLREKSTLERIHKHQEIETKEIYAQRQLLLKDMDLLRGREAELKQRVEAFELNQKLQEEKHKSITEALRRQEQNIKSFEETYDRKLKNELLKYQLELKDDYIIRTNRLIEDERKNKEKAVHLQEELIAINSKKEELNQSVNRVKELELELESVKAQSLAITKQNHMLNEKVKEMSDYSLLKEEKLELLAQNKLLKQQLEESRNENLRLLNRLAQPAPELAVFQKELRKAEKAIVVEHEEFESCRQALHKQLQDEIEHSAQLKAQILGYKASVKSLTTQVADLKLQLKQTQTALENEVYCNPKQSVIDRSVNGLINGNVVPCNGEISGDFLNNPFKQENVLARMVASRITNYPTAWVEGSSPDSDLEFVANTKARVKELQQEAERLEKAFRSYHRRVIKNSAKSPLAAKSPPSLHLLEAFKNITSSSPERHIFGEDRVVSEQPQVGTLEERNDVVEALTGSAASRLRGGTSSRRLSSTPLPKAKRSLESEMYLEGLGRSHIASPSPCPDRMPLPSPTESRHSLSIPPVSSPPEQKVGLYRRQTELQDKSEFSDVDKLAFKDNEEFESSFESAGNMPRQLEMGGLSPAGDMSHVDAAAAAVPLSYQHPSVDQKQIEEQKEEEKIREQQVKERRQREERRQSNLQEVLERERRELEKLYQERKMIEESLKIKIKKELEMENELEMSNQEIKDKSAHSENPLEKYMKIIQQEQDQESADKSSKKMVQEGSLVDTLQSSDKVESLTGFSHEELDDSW
# UniProt O15084, sequence (O15084 whole entry): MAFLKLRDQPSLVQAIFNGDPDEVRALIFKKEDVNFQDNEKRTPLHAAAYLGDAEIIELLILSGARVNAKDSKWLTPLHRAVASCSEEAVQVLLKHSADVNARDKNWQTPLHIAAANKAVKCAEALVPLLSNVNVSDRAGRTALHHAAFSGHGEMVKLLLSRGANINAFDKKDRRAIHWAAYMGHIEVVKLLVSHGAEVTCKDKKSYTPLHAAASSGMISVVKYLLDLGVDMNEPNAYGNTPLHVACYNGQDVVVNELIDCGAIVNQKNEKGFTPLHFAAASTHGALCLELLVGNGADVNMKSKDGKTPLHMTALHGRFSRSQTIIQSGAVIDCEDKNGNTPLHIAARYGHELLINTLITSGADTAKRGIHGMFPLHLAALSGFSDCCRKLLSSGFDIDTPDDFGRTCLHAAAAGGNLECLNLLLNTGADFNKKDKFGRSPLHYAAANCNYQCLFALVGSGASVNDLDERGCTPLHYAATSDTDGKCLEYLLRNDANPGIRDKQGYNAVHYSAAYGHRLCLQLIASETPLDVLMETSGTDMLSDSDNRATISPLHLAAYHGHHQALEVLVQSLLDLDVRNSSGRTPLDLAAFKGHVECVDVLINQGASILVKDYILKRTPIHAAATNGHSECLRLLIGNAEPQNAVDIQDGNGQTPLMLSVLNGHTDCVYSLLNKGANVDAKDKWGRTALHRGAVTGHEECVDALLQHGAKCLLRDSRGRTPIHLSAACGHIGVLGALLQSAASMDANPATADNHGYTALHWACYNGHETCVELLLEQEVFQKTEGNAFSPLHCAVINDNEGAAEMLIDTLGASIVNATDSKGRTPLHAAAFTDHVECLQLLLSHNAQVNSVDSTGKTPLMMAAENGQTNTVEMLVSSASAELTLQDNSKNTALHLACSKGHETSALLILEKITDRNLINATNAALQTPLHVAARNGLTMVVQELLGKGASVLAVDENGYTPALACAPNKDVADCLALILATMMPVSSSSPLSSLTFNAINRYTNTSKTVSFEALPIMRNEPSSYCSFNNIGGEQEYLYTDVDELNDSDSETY
# UniProt O00244, sequence (O00244 whole entry, looked up): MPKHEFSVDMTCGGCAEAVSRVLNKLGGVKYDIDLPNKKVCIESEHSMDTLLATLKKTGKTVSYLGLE
row,Target,log2 ratio of iodoacetamide-alkyne labeling
1,PHGDH C369 (UniProt O43175),1.78 (active)
2,USO1 C303 (UniProt O60763),0.712
3,VPS4B C240 (UniProt O75351),0.188
4,GEMIN2 C63 (UniProt O14893),0.211
5,UniProt O14628_C178,1.09 (active)
6,TBC1D4 C6 (UniProt O60343),0.373
7,UniProt O75528_C7,1.05 (active)
8,RNMT C73 (UniProt O43148),0.607
9,UniProt O95071_C2267,0.736
10,UTP20 C2058 (UniProt O75691),0.539
11,UniProt O00567_C211,1.14 (active)
12,O15320_C147 (UniProt Q96PC5+O15320),-0.197
13,OFD1 C581 (UniProt O75665),0.478
14,PCF11 C1534 (UniProt O94913),0.259
15,SF3B1 C677 (UniProt O75533),0.316
16,UniProt O15042_C291,1 (active)
17,PFAS C270 (UniProt O15067),0.115
18,ARHGEF11 C1500 (UniProt O15085),0.0286
19,HEXIM1 C79 (UniProt O94992),1.3 (active)
20,ATOX1 C12 (UniProt O00244),1.27 (active)
21,DKC1 C74 (UniProt O60832),0.427
22,ANKRD28 C701 (UniProt O15084),0.336
23,UniProt O00148_C62,0.591

# — the supplement of paper PMC11006884
